Sampled rows, rich in hits. Any-hit rate of the full collection: about 3.9%.
Anthrax LF inh2 – inhibitors of Bacillus anthracis lethal factor protease | P15917 | multiplex microsphere protease cleavage assay, LF | inhibition, % at 10 µM | 360,000 tested, 0.12% active; further: plate controls were buffer without enzyme for full effect and enzyme alone for no effect
BoNT F protease – inhibitors of Botulinum neurotoxin F light chain protease | 360,000 tested, 0.22% active | AID 588497 | Multiplex microsphere protease cleavage assay, flow cytometry | inhibition, % at 10 µM; in the data active means inhibition above about 35%, passing the limit was not always enough; inconclusive means no clear call, values can overlap the other calls; further: plate controls were buffer without enzyme for full effect and enzyme alone for no effect
Bead autofluor – counter-screen for toxin protease inhibitors: compound fluorescence; fluorescence intensity (no concentration beside the values); compound autofluorescence counterscreen, microsphere flow cytometry; active compounds read high; 360,000 tested, 3.1% active; in the data active means fluorescence intensity above about 16000; inconclusive means no clear call, values can overlap the other calls
BH1578 lux ind – inducers of Vibrio cholerae quorum light production without autoinducers; V. cholerae BH1578 lux reporter, luminescence, 6 h; activation, % at 18.7 µM; 350,000 tested, 0.16% active; AID 588436; in the data active means activation mostly above about 9.7%, no sharp cut-off; inconclusive means no clear call, values can overlap the other calls; inactive means mostly below about 3.7%
MazEF act – activators of E. coli MazEF toxin-antitoxin RNase; FAM/BHQ RNA-DNA oligo cleavage fluorescence, 5 h; activation, % at 20 µM; 350,000 tested, 0.32% active; in the data active means activation above about 50%
Target sequence (P0AE70 whole entry, looked up): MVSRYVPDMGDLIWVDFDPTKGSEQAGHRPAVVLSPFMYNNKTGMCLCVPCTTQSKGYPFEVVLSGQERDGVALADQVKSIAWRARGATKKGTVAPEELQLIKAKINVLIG
BoNT A protease – inhibitors of Botulinum neurotoxin A light chain protease. multiplex microsphere protease substrate cleavage, flow cytometry. inhibition, % at 10 µM. 360,000 tested, 0.17% active. AID 588499; further: plate controls were buffer without enzyme for full effect and enzyme alone for no effect
* hit, by the source's call; i = inactive; u = inconclusive; x = no result given; + = active, no number. Unless noted, no stated cut-off is given here; in the data, active means inhibition above about 30%; inconclusive means no clear call, values can overlap the other calls; inactive means below that.

SMILES | Anthrax LF inh2 | BoNT F protease | Bead autofluor | BH1578 lux ind | MazEF act | BoNT A protease
COc1ccc2nc(SCC(=O)NC3(C#N)CCCCC3)[nH]c2c1 | 6 | -11 | 6249 | 1 | 2 | 2
COc1ccc(Br)cc1CN(C)C(=O)CNC(=O)c1ccc2ccccc2c1 | 11 | -16 | 3926 | i | 6 | -1
OC(Cc1ccnc2ccccc12)C(Cl)(Cl)Cl (centres undefined) | 0 | 0 | 4067 | x | 12 | 0
C=CCn1c(O)c(N=NC(=S)Nc2ccccc2F)c2ccccc21 | -1 | -7 | 4227 | 0 | -18 | 8
NC(=O)C1CCN(Cc2nnnn2Cc2ccco2)CC1 | -1 | 16 | 3240 | 0 | -4 | 0
Cc1cccc(NS(=O)(=O)c2csc(C(N)=O)c2)c1C | 1 | -24 | 3014 | 1 | 0 | -1
COc1ccc(NS(=O)(=O)c2ccc(OC)c(OC)c2)cc1OC | -5 | -4 | 4547 | i | -1 | -1
CCCN(CCC)S(=O)(=O)c1ccc(C(=O)OCCN2C(=O)c3cccc4c(N5CCOCC5)ccc(c34)C2=O)cc1 | 37* | 32 | 10692 | -3 | -540 | 37*
O=C(O)c1ccc(S(=O)(=O)Nc2ccc3c(c2)OCCO3)cc1 | 31* | u | 3498 | 0 | 1 | -4
CCCn1c(SCC(=O)Nc2cccnc2Cl)n[nH]c1=O | -2 | -5 | 5122 | 4 | 3 | 0
Cc1ccc(C)c(NC(=O)c2ccccn2)c1 | 0 | 0 | 20724* | i | -7 | u
CC(C)n1cc(/C=C/c2cc[n+](C)cc2)c2ccccc21 | 2 | u | 7713 | i | 69* | -10
CCn1c(SCC(=O)N2CCCC2)nnc1-c1ccc(S(=O)(=O)N2CCCCCC2)cc1 | 2 | 2 | 19519* | i | 12 | u
CC1CCN(C(=O)CSc2nc3ccccc3s2)CC1 | 1 | 0 | 23396* | 5 | -7 | 1
COc1ccc(C(=O)NC2CCC(O)CC2)cc1S(=O)(=O)NCc1ccc(Cl)cc1 (centres undefined) | x | x | x | 0 | -20 | x
Cc1ccc(S(=O)(=O)CNC(=S)c2ccc3ccccc3c2)cc1 | -1 | 1 | 22964* | i | 1 | u
Cc1ccc(NC(=O)c2ccccc2N(C)S(C)(=O)=O)cc1C | -2 | -3 | 23559* | 0 | 0 | 1
COc1ccccc1N(C(=O)c1cncc(Br)c1)c1nc(-c2ccc(C)cc2)cs1 | -2 | -2 | 2285 | 0 | -36 | 0
Cc1c(C(=O)Nc2nnc(C(F)(F)F)s2)oc2ccccc12 | 1 | -2 | 23455* | 0 | -9 | -4
CC(NC(=O)c1cc(-c2ccc3c(c2)OCO3)nc2ccccc12)C(C)(C)C (centres undefined) | 1 | -2 | 21612* | 0 | -34 | 1
Cn1c2ccc(F)cc2c2nc3ccccc3nc21 | 10 | u | 3088 | i | 111* | 15
COc1ccccc1NC(=O)c1nnn(CC(=O)Nc2cccc(SC)c2)c1N | 0 | -3 | 22055* | 4 | -14 | 1
CCOC(=O)C1=CN(Cc2cccc(F)c2)S(=O)(=O)N(C)C1c1ccc2ccccc2c1 (centres undefined) | -1 | -5 | 3430 | 2 | 50* | 0
C/C(N)=C(/C#N)C(=O)CSc1nc2cc(Cl)ccc2s1 | 1 | -5 | 24839* | i | -13 | u
COc1cccc(/C=N/n2cnc3ccccc32)c1OC | -15 | 8 | 16900* | i | 1 | 9
SMILES | Anthrax LF inh2 | BoNT F protease | Bead autofluor | BH1578 lux ind | MazEF act | BoNT A protease
Clc1ccc(-c2nnc(-c3ccccc3Cl)o2)cc1 | -6 | -6 | 17061* | -1 | -5 | -4
CSc1cccc(Nc2ccc(S(=O)(=O)N3CCOCC3)cc2[N+](=O)[O-])c1 | 4 | 1 | 6327 | i | 3 | 2
O=C1C2Sc3[nH]c(=O)sc3C(c3ccccc3)C2C(=O)N1c1ccc(Cl)cc1 (centres undefined) | 2 | 8 | 2225 | i | -4 | 0
CC1(C(=O)Nc2cccc(NS(C)(=O)=O)c2)CCN1Cc1ccccc1OC(F)F (centres undefined) | -5 | 0 | 3664 | -1 | x | 0
O=C(CNC(=O)c1ccccc1)OC(C(=O)c1ccccc1)c1ccccc1 (centres undefined) | -2 | -2 | 2528 | 0 | -3 | -1
Cc1ccc(-n2ncc3c(NCc4ccccc4)ncnc32)cc1 | -8 | -7 | 2961 | 0 | 1 | 0
N#Cc1c(N2CCN(c3ccc([N+](=O)[O-])cc3)CC2)[n+](=O)c2ccc(Cl)cc2n1[O-] | 7 | 11 | 4187 | -1 | -55 | 6
CCCn1c(SCC(=O)C(C)(C)C)nc2ccccc21 | -1 | -4 | 2194 | 0 | 4 | 0
CCCCNC(=S)NNC(=O)c1sccc1C | -2 | -1 | 16469* | 0 | -19 | 0
O=S(=O)(c1ccc(Br)s1)N1CCN(c2ncccn2)CC1 | -4 | 3 | 22792* | 0 | -12 | 1
CNC(=O)C12CC3CC(CC(Cl)(C3)C1)C2 | 1 | -4 | 2547 | 0 | 6 | 0
COc1ccc(OCCSc2nnc(CC(=O)Nc3cccc(Cl)c3Cl)n2C)cc1 | -5 | -9 | 11680 | -2 | -5 | -1
O=C(c1ccc(F)cc1)N1CCC(N2CCCCCC2)CC1 | -3 | -4 | 16826* | 0 | -10 | 0
CCN(Cc1ccccc1)C(=O)Cn1cnc2c1c(=O)n(C)c(=O)n2C | 2 | -4 | 20794* | -2 | -9 | u
Cc1ccc(-c2csc3nnc(SCC(=O)Nc4nsc(-c5ccccc5)n4)n23)cc1 | -1 | 4 | 21990* | i | -29 | u
COc1ccccc1C1SCCN1S(C)(=O)=O (centres undefined) | -5 | 8 | 2481 | 0 | 2 | 0
CCCc1cc2c(=O)c(-c3nc4ccccc4s3)c(COCC(=O)O)oc2cc1O | 2 | -15 | 5460 | 0 | 60* | -2
O=c1[nH]c(=S)n(Cc2ccc(F)cc2)c(O)c1C=NCc1cccnc1 | -2 | 0 | 16199* | -4 | -16 | 1
CCOC(=O)CN1C(=O)C(O)(CC(=O)c2cccc(OC)c2)c2ccccc21 (centres undefined) | -4 | 1 | 23744* | i | 12 | -1
C=CCn1c(SCC(=O)Nc2cc(NC(C)=O)ccc2OC)nnc1-c1cccnc1 | 6 | -2 | 9289 | 0 | -4 | 1
COc1cc(NC(=O)C2CSC3(C)CCC(=O)N23)c(OC)cc1Cl (centres undefined) | 2 | 1 | 5099 | 2 | 0 | 3
O=C(NCCc1ccc2c(c1)OCCO2)c1cc(S(=O)(=O)N2CCCC2)ccc1Br | 2 | 3 | 3337 | 0 | 0 | 0
CC(C)Cc1nc2c(nnn2Cc2ccccc2F)c(=O)[nH]1 | 2 | 4 | 4612 | i | 5 | -1

Compound activity: PubChem BioAssay, several laboratories
